From PubChem
KLF5 inhibitor = KLF5 expression inhibitors, primary screen, DLD-1 cells, luminescence; AID 1700, 2009; inhibition, % at 5 µM; DLD-1 KLF5 promoter-luciferase reporter; 0.23% of 290,000 active;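 active = inhibition above a per-plate limit of that plate's mean compound inhibition plus 3 SD, cut at about 60% in these data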;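 note: 0% = DMSO wells and 100% = LY294002 at 200 µM; higher means less KLF5 promoter-driven luciferase light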
IEC-6 cytotox = cytotoxicity in IEC-6 intestinal epithelial cells, primary screen, cytotoxicity control for KLF5 inhibitor project, cell-based, luminescence. IEC-6 cytotoxicity, luminescence viability. inhibition, % at 5 µM. 0.78% of 290,000 active. AID 1825, 2009; in the data active = inhibition above about 22%;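 note: 0% = plate median of test compound wells and 100% = cytotoxic reference compound wells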
APP transl inh = inhibitors of APP translation via 5'UTR reporter, primary screen, APP 5'UTR luciferase, SH-SY5Y cells; SH-SY5Y APP 5'UTR-luciferase reporter, luminescence; AID 1285, 2008; inhibition, % at 2 µM; 0.82% of 190,000 active;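 active = inhibition above a set limit, derived from the sample mean plus 3 SD, cut at about 45% in these data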
BaF3 tox = parental Ba/F3 cell viability inhibition, counter-screen for JAK2V617F inhibitor project, murine pro-B, CellTiter-Glo luminescence; CellTiter-Glo ATP luminescence; inhibition, % at 5.6 µM; 1.1% of 220,000 active;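 active = inhibition above a per-campaign cutoff, the mean inhibition of all tested compounds plus 3 SD, cut at about 27% in these data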;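 note: 0% = DMSO wells and 100% = JAK Inhibitor I control wells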
Ba/F3 V617F tox = reduced viability of JAK2V617F-dependent Ba/F3 cells, primary screen, JAK2V617F inhibitor project, cell-based, Ba/F3 EpoR-JAK2V617F, luminescence. ATP luminescence. AID 1446, 2008. 1.1% of 220,000 active. inhibition, % at 5.6 µM;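 active = inhibition above the campaign mean plus 3 SD over all tested compounds, cut at about 24% in these data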;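 note: cytokine-independent growth of Ba/F3 cells driven by EpoR plus mutant JAK2; 0% = DMSO-treated cells and 100% = JAK inhibitor I control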
BaF3 parental 2 = parental Ba/F3 cell viability inhibition, counter-screen for JAK2V617F inhibitor project, murine pro-B, CellTiter-Glo luminescence; 31% of 580 active; inhibition, % at 5.6 µM; cells kept alive by added IL-3; AID 1520, 2009; shares compounds with Ba/F3 V617F tox;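 active = cell growth inhibition above the hit limit set in the earlier mutant JAK2 cell screen, cut at about 27% in these data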;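 note: plate controls were DMSO-treated cells for no effect and JAK Inhibitor I control wells for full effect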
JAK2V617F conf = viability loss in Ba/F3 EpoR-JAK2V617F cells, confirmation, JAK2V617F inhibitor project, cell-based, luminescence, triplicate. shares compounds with Ba/F3 V617F tox. CellTiter-Glo luminescence. inhibition, % at 5.6 µM. 66% of 580 active. AID 1521, 2009;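 active = mean inhibition above the hit cutoff derived in the earlier primary screen, cut at about 25% in these data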;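 note: 0% = DMSO-treated cells and 100% = JAK inhibitor I control wells; higher means lower luminescence from reduced cell ATP and viability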
Numbers without * were called inactive; nt = not tested or not shown. Sampled rows, rich in hits. Any-hit rate of the full collection: about 1.8%.

SMILES	KLF5 inhibitor	IEC-6 cytotox	APP transl inh	BaF3 tox	Ba/F3 V617F tox	BaF3 parental 2	JAK2V617F conf
CC(C)(C)SCCNC(=O)/C=C/c1ccc(F)cc1	-76	-5	-10	2	-2	nt	nt
Cc1cc(C)cc(NC(=O)C[n+]2ccccc2)c1	-38	-1	nt	nt	nt	nt	nt
COc1cc(OC)cc(C(=O)NN2CCOCC2)c1	9	-1	nt	nt	nt	nt	nt
O=C(CCc1ccncc1)NC1CCCc2c1cnn2-c1ccc(F)cc1F (stereo not drawn)	-41	-3	nt	nt	nt	nt	nt
COc1cc(/C=C2\COC/C(=C\c3ccc(O)c(OC)c3)C2=O)ccc1O	-23	3	nt	-8	25*	14	91*
CCS(=O)(=O)CCSc1nc(C)cc(C)c1C#N	-30	-10	6	7	100*	-1	-7
COc1ccccc1CC(=O)O/N=C(\N)Cc1cccc2ccccc12	0	6	9	8	34*	-6	-5
COC(=O)/C=C/c1ccc(OC(=O)OC)c(OC(=O)OC)c1	-92	2	22	7	30*	3	82*
COCc1cc(=O)[nH]c(SCC(=O)Nc2ccccc2)n1	14	-11	-11	-4	95*	-4	-2
CCOC(=O)Nc1ccc2c(c1)N(C(=O)CCN1CCOCC1)c1ccccc1S2=O (stereo not drawn)	-48	10	13	4	41*	-2	23
COc1ccc(S(=O)(=O)N2CCCOC2CNC(=O)C(=O)NCc2ccccc2F)cc1C (stereo not drawn)	-52	-3	nt	nt	nt	nt	nt
COc1ccc(/C=C(\CC(=O)O)c2nc3ccccc3s2)cc1O	-20	7	-14	4	-2	nt	nt
CC1=NNC(=O)C1CC(=O)N/N=C/C(Br)=C/c1ccccc1 (stereo not drawn)	-12	3	nt	-4	-1	nt	nt
CCN(CC)S(=O)(=O)c1cccc(C(=O)N[C@H](C(=O)Nc2nc3ccc(F)cc3s2)C(C)C)c1	-5	8	-17	1	66*	-1	13
COc1ccccc1NS(=O)(=O)c1cccc(-n2c(O)c(C=Nc3ccccc3C(=O)O)c3ccccc3c2=O)c1	6	8	nt	8	24*	8	32*
COc1ccc(C2C3=C(Nc4ncnn42)c2ccccc2CCC3)cc1 (stereo not drawn)	-13	2	10	-1	-2	nt	nt
CC(C)(C)c1ccc(OCCNCc2ccccc2)cc1	-30	8	nt	nt	nt	nt	nt
N=c1c2c(n(Cc3ccc([N+](=O)[O-])cc3)c3c1CCC3)CCCC2	20	-5	-7	10	0	nt	nt
CC(=O)Nc1ccc(S(=O)(=O)N(C)c2ccccc2)cc1	-32	0	-11	-1	-1	nt	nt
O=c1cnn([C@@H]2O[C@H](CO)[C@@H](O)[C@H]2O)c(=O)[nH]1	40	16	-2	11	36*	3	68*
COc1ccc(-c2onc3ccc(Br)cc23)cc1	7	-4	-22	5	0	nt	nt
CCS(=O)(=O)N1CCC(C(=O)N2CCN(Cc3ccccc3)CC2)CC1	-38	-5	8	11	0	nt	nt
CCOc1ccc(CC(=O)N/N=C/c2sccc2C)cc1	-39	0	nt	nt	nt	nt	nt
COc1cc(C(=O)OCC(C)=O)ccc1OCc1c(C)noc1C	28	14	14	24	39*	15	26*
CCOc1ccc(-c2nnc(-c3ccccc3)n2-c2ccccc2)cc1	0	-9	-15	1	0	nt	nt
SMILES	KLF5 inhibitor	IEC-6 cytotox	APP transl inh	BaF3 tox	Ba/F3 V617F tox	BaF3 parental 2	JAK2V617F conf
Cc1cc(NC(=O)c2cc(-c3ccc(C)c(C)c3)nc3ccccc23)no1	17	10	-6	5	63*	0	-1
Cc1cccc(Nc2nc(NCc3ccco3)c3ccccc3n2)c1	-8	1	18	13	33*	49*	52*
CCOCCCN(C(=O)c1snc(C(N)=O)c1N)C(C(=O)NCCC(C)C)c1ccc(Cl)cc1 (stereo not drawn)	-37	-2	nt	nt	nt	nt	nt
Cc1[nH]c(=O)c(C(=O)/C=C/c2ccccc2F)c2c1CCCC2	-16	4	7	17	50*	18	96*
O=[N+]([O-])/C(C=Nc1ccccc1O)=C\Nc1ccccc1O	-29	8	nt	17	39*	13	68*
C=CCNC(=S)NNC(=O)c1cccn(Cc2ccc(Cl)cc2Cl)c1=O	-16	-3	0	-3	30*	-1	0
CN(C)S(=O)(=O)c1cccc(N2C(=O)CC3(CCCCC3)CC2=O)c1	-7	4	-2	10	6	nt	nt
NC(=S)NNc1ccnc2cc(Cl)ccc12	-24	-1	-6	7	0	nt	nt
COc1ccc(-n2nnnc2S(=O)(=O)CC(=O)N2CCCCC2)cc1	0	10	16	0	27*	23	88*
CCOC(=O)C1=C(CN2CCN(C(=O)c3ccco3)CC2)NC(=O)NC1c1ccc(OC)cc1 (stereo not drawn)	-14	1	nt	nt	nt	nt	nt
CN1/C(=C/C=C(C#N)C#N)C(C)(C)c2ccccc21	1	-1	-6	0	-3	nt	nt
CCCN1C2CCCC1CC(NC(=O)c1ccccc1Br)C2 (stereo not drawn)	-11	4	nt	nt	nt	nt	nt
Cc1ccc(O)c(NC(=O)CSc2ccc(Cl)cc2)c1	-34	1	-17	23	43*	21	71*
O=C1C=CCC(/C=C/c2ccccc2)O1 (stereo not drawn)	-24	2	31	0	46*	24	97*
COc1cc(C2=NOC(C(=O)NCc3cccnc3)C2)cc(OC)c1OC (stereo not drawn)	-22	-2	nt	nt	nt	nt	nt
COc1ccc2nc(N=Nc3ccc(N(C)C)cc3)sc2c1	-46	2	-113	8	4	nt	nt
Cc1ccc(C(=O)CCNc2ccc(Br)cc2)o1	-40	-2	-31	4	-2	nt	nt
Cc1ccc(S(=O)(=O)NCc2ccc(C(=O)N(C)CCC#N)cc2)cc1	-13	1	nt	3	93*	-2	4
CCCOc1ccc2ccccc2c1/C=N/n1c(C)nnc1-n1nc(C)cc1C	-9	12	9	26	24*	55*	66*
CCOC(=S)SCC(=O)Nc1nc(-c2ccc(Br)cc2)cs1	-19	-5	32	14	27*	71*	99*
CN1CCN(C(=S)Nc2ccc(Cl)c(Cl)c2)CC1	-8	-5	22	17	43*	23	46*
Cc1cc(C)cc(OCC(=O)O/N=C(\N)c2cccnc2)c1	-18	-2	nt	4	35*	-2	-3
COCCn1c(COc2cccc(OC)c2)nnc1SCC(=O)NC1CCCC1	-16	3	nt	nt	nt	nt	nt
